From PubChem BioAssay (NCATS)
Several values for one entry are separate records, joined by “and”; a condition that tells them apart may be missing. Equal entries are not always repeated. Results filed as inconclusive are left out. Activity calls are given as the source filed them. Calls come from the whole dose curve; as a rule, active = well fitted curve in the direction sought with a large enough effect; inconclusive = small, poorly fitted or top-dose-only effect, or another doubt; inactive = no such curve, though single readings can be large; an effect the other way counts as inactive or inconclusive.

Experiments:
[1] = test system: HEK293; assay: Cytotoxic Profiling of Annotated Libraries Using Quantitative High-Throughput Screening (AID 1296008); conditions: Five cell lines viability, CellTiter-Glo ATP luminescence, 48-72 h; max response: stronger effect = lower value; note: nearly all actives have a fitted effect of over 60% in size
Summary of the method: (§1)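 Cytotoxicity was measured as CellTiter-Glo ATP luminescence, read after 10 min at room temperature. Compound treatment of the cells lasted 48 or 72 hr at 37 degrees Celsius in a qHTS format.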

[2] = test system: HaCat; assay: as above; conditions: Five cell lines viability, CellTiter-Glo ATP luminescence, 48-72 h; max response: stronger effect = lower value
Summary of the method: as §1

[3] = test system: KB-3-1; assay: as above; conditions: Five cell lines viability, CellTiter-Glo ATP luminescence, 48-72 h; max response: stronger effect = lower value
Summary of the method: as §1

[4] = test system: NIH3T3; assay: as above; conditions: Five cell lines viability, CellTiter-Glo ATP luminescence, 48-72 h; max response: stronger effect = lower value
Summary of the method: as §1

[5] = test system: HACAT; assay: qHTS assay to identify novel small-molecules to repurpose for Merkel cell carcinoma treatment (AID 1296009); conditions: MCC and control cell lines, CellTiter-Glo viability, 72 h; at 44.8 µM (top of the series) unless noted; note: nearly all actives have a fitted effect of over 60% in size
Summary of the method: (§2)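 Cell viability, measured as CellTiter-Glo luminescence, was normalized between DMSO and no-cell wells. The cells had been exposed to 8- or 11-point compound dilutions for 72 hr at 37 degree celsius.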

[6] = test system: HEK293T; assay: as above; conditions: MCC and control cell lines, CellTiter-Glo viability, 72 h; at 44.8 µM (top of the series)
Summary of the method: as §2

[7] = test system: MCC-13; assay: as above; conditions: MCC and control cell lines, CellTiter-Glo viability, 72 h; series mostly up to 46 µM
Summary of the method: as §2

[8] = test system: MCC-26; assay: as above; conditions: MCC and control cell lines, CellTiter-Glo viability, 72 h; series mostly up to 46 µM
Summary of the method: as §2

[9] = test system: MKL-1; assay: as above; conditions: MCC and control cell lines, CellTiter-Glo viability, 72 h; series mostly up to 46 µM
Summary of the method: as §2

[10] = test system: MKL-2; assay: as above; conditions: MCC and control cell lines, CellTiter-Glo viability, 72 h; series mostly up to 46 µM
Summary of the method: as §2

[11] = test system: UISO; assay: as above; conditions: MCC and control cell lines, CellTiter-Glo viability, 72 h; series mostly up to 46 µM
Summary of the method: as §2

[12] = test system: WaGa; assay: as above; conditions: MCC and control cell lines, CellTiter-Glo viability, 72 h; series mostly up to 46 µM
Summary of the method: as §2

[13] = test system: NIH3T3; assay: as above; conditions: MCC and control cell lines, CellTiter-Glo viability, 72 h; at 44.8 µM (top of the series) unless noted
Summary of the method: as §2

[14] = test system: C33A; assay: Primary qHTS to identify gynecologic anti-cancer compounds using libraries of approved drugs and bioactive compounds (AID 1345084); conditions: Gynecologic cancer cell panel viability, ATPlite luminescence, 48 h; series mostly up to 57.5 µM; note: nearly all actives have a fitted effect of over 55% in size
Summary of the method: (§3)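 Luminescence from the ATPlite ATP-monitoring reagent indicates viable cell number; lower signal means cytotoxicity. Cells received compound 16 h after seeding and were exposed for 48 h across five concentrations.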

[15] = test system: Es-2; assay: as above; conditions: Gynecologic cancer cell panel viability, ATPlite luminescence, 48 h; series mostly up to 57.5 µM
Summary of the method: as §3

[16] = test system: HeLa; assay: as above; conditions: Gynecologic cancer cell panel viability, ATPlite luminescence, 48 h; series mostly up to 57.5 µM
Summary of the method: as §3

[17] = test system: CAOV3; assay: as above; conditions: Gynecologic cancer cell panel viability, ATPlite luminescence, 48 h; series mostly up to 57.5 µM
Summary of the method: as §3

[18] = test system: CASKI; assay: as above; conditions: Gynecologic cancer cell panel viability, ATPlite luminescence, 48 h; series mostly up to 57.5 µM
Summary of the method: as §3

[19] = test system: Hek293T; assay: as above; conditions: Gynecologic cancer cell panel viability, ATPlite luminescence, 48 h, control line for the selectivity index; series mostly up to 57.5 µM
Summary of the method: as §3

[20] = test system: JEG-3; assay: as above; conditions: Gynecologic cancer cell panel viability, ATPlite luminescence, 48 h; series mostly up to 57.5 µM
Summary of the method: as §3
% is set by controls: 0 for no effect and ±100 for the full control effect; potency is the fitted concentration of half-maximal effect.

NC1CCC(Nc2nc(Nc3ccc(C(=O)N4CCCCC4)cc3)c3ncn(-c4cccc(F)c4)c3n2)CC1 (stereo unspecified)
inactive: outcome [1] | outcome [2] | max response [3] -2.33% | max response [4] 4.66% | outcome [5] | outcome [6] | Potency [7] | Potency [8] | Potency [9] | Potency [10] | Potency [11] | Potency [12]

CC1(C)Cc2c(sc(NC(=S)NC(=O)c3ccccc3)c2C(=O)O)CO1
inactive: outcome [1] | outcome [2] | outcome [3] | outcome [4] | outcome [5] | outcome [6] | Potency [7] | Potency [9] | outcome [13] | Potency [11] | Potency [12]

CC1(C)CCC[C@@]2(C)[C@@H]1CC[C@@]1(C)OC(=O)C[C@H]21
inactive: max response [1] -1.67% | outcome [2] | max response [3] 5.91% | max response [4] 1.1% | outcome [5] | Potency [7] | Potency [8] | Potency [9] | Potency [10] | Potency [11] | Potency [12]

c1cc(-c2sc(-c3ccncc3)c(-c3ccncc3)c2-c2ccncc2)ccn1
inactive: max response [1] -5.01% | outcome [2] | max response [3] 6.28% | max response [4] 4.17% | outcome [5] | Potency [7] | Potency [8] | Potency [9] | Potency [10] | Potency [12]

OC[C@H]1O[C@@H](n2cnc3c2NC=NC[C@@H]3O)C[C@H]1O
inactive: outcome [1] | max response [2] 1.63% | max response [3] -3.46% | outcome [4] | outcome [6] | Potency [7] | Potency [8] | Potency [9] | Potency [10] | outcome [13] | Potency [11] | Potency [12]

COc1ccc(-c2coc3cc(O)ccc3c2=O)cc1
inactive: max response [1] -7.99% | outcome [2] | max response [3] 7.74% | max response [4] -7.78% | outcome [5] | Potency [7] | Potency [8] | Potency [9] | Potency [10] | Potency [11] | Potency [12]

C=C1C(=O)OC(CCCCCCCC)C1C(=O)O (stereo unspecified)
inactive: outcome [1] | outcome [2] | max response [3] -17.3% | max response [4] 2.38% | outcome [5] | outcome [6] | Potency [7] | Potency [8] | Potency [9] | Potency [10] | Potency [11] | Potency [12]

COCCOc1nc(-c2ccc(Cl)c(Cl)c2)n(-c2ccc(NC(=O)CCl)cc2)n1
inactive: outcome [2] | outcome [5] | Potency [7] | Potency [8] | Potency [9] | Potency [16]
active: Potency [1] 3.72 µM and 4.61 µM | Potency [3] 18.7 µM | Potency [4] 4.11 µM | Potency [14] 20 µM | Potency [15] 11.2 µM

CC=C(C)C(=O)O[C@H]1C(C)=C[C@]23C(=O)[C@@H](C=C(CO)[C@@H](O)[C@]12O)[C@H]1[C@@H](C[C@H]3C)C1(C)C
active: Potency [1] 26.4 µM
inactive: outcome [2] | max response [3] -20.1% | max response [4] -20.8% | outcome [5] | Potency [7] | Potency [8] | Potency [9] | Potency [10] | Potency [12]

Cc1cccc(C)c1OCC(C)N (stereo unspecified)
inactive: outcome [1] | outcome [2] | max response [3] 6.51% | outcome [4] | outcome [5] | outcome [6] | Potency [7] | Potency [8] | Potency [9] | Potency [10] | outcome [13] | Potency [11] | Potency [12] | Potency [14] | Potency [17] | Potency [18] | Potency [15] | Potency [16] | Potency [19] | Potency [20]

CCCCCCCCCCCC1=C(O)C(=O)C=C(O)C1=O
active: Potency [9] 2.96 µM | Potency [12] 2.96 µM
inactive: outcome [1] | outcome [2] | outcome [3] | max response [4] -3.68% | outcome [5] | outcome [6] | Potency [7] | Potency [11]

NCCS
inactive: outcome [1] | outcome [2] | max response [3] -0.944% and -2.01% | max response [4] 4.3% | outcome [5] | outcome [6] | Potency [7] | Potency [8] | Potency [9] | Potency [10] | Potency [11] | Potency [12] | Potency [14] | Potency [18] | Potency [15] | Potency [16] | Potency [19] | Potency [20]

CC(C(=O)O)c1ccc(-c2ccccc2)c(F)c1 (stereo unspecified)
inactive: max response [1] 1.61% | outcome [2] | max response [3] -1.08% and -0.207% | max response [4] -0.252% | outcome [5] | Potency [7] | Potency [8] | Potency [9] | Potency [10] | Potency [11] | Potency [12]

Clc1ccc(-c2nc3sccn3c2C=NOCc2ccc(Cl)c(Cl)c2)cc1
inactive: max response [1] -1.21% | outcome [2] | max response [3] -5.79% | max response [4] -1.3% | outcome [5] | Potency [7] | Potency [8] | Potency [9] | Potency [10] | Potency [11] | Potency [12]

N#Cc1ccc(NC(=O)Nc2ccccc2Br)c2n[nH]nc12
inactive: max response [1] -11% | outcome [2] | max response [3] 1.71% | max response [4] 3.86% | outcome [5] | Potency [7] | Potency [8] | Potency [9] | Potency [10] | Potency [11] | Potency [12]
